Compound activity (PubChem)
Many of the other results were omitted from the sample, so hits are more common in it than they were.
mHTT-CaM PPI inh = mHTT-calmodulin interaction abrogation. P42858. AlphaScreen His-mHTT/GST-CaM binding, luminescence. 190,000 compounds, 3.6% hits. AID 1671202. inhibition, % at 15 µM;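 further: 0% = both proteins with DMSO and 100% = one protein alone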
Target sequence (P42858 whole entry, looked up, stated change not applied): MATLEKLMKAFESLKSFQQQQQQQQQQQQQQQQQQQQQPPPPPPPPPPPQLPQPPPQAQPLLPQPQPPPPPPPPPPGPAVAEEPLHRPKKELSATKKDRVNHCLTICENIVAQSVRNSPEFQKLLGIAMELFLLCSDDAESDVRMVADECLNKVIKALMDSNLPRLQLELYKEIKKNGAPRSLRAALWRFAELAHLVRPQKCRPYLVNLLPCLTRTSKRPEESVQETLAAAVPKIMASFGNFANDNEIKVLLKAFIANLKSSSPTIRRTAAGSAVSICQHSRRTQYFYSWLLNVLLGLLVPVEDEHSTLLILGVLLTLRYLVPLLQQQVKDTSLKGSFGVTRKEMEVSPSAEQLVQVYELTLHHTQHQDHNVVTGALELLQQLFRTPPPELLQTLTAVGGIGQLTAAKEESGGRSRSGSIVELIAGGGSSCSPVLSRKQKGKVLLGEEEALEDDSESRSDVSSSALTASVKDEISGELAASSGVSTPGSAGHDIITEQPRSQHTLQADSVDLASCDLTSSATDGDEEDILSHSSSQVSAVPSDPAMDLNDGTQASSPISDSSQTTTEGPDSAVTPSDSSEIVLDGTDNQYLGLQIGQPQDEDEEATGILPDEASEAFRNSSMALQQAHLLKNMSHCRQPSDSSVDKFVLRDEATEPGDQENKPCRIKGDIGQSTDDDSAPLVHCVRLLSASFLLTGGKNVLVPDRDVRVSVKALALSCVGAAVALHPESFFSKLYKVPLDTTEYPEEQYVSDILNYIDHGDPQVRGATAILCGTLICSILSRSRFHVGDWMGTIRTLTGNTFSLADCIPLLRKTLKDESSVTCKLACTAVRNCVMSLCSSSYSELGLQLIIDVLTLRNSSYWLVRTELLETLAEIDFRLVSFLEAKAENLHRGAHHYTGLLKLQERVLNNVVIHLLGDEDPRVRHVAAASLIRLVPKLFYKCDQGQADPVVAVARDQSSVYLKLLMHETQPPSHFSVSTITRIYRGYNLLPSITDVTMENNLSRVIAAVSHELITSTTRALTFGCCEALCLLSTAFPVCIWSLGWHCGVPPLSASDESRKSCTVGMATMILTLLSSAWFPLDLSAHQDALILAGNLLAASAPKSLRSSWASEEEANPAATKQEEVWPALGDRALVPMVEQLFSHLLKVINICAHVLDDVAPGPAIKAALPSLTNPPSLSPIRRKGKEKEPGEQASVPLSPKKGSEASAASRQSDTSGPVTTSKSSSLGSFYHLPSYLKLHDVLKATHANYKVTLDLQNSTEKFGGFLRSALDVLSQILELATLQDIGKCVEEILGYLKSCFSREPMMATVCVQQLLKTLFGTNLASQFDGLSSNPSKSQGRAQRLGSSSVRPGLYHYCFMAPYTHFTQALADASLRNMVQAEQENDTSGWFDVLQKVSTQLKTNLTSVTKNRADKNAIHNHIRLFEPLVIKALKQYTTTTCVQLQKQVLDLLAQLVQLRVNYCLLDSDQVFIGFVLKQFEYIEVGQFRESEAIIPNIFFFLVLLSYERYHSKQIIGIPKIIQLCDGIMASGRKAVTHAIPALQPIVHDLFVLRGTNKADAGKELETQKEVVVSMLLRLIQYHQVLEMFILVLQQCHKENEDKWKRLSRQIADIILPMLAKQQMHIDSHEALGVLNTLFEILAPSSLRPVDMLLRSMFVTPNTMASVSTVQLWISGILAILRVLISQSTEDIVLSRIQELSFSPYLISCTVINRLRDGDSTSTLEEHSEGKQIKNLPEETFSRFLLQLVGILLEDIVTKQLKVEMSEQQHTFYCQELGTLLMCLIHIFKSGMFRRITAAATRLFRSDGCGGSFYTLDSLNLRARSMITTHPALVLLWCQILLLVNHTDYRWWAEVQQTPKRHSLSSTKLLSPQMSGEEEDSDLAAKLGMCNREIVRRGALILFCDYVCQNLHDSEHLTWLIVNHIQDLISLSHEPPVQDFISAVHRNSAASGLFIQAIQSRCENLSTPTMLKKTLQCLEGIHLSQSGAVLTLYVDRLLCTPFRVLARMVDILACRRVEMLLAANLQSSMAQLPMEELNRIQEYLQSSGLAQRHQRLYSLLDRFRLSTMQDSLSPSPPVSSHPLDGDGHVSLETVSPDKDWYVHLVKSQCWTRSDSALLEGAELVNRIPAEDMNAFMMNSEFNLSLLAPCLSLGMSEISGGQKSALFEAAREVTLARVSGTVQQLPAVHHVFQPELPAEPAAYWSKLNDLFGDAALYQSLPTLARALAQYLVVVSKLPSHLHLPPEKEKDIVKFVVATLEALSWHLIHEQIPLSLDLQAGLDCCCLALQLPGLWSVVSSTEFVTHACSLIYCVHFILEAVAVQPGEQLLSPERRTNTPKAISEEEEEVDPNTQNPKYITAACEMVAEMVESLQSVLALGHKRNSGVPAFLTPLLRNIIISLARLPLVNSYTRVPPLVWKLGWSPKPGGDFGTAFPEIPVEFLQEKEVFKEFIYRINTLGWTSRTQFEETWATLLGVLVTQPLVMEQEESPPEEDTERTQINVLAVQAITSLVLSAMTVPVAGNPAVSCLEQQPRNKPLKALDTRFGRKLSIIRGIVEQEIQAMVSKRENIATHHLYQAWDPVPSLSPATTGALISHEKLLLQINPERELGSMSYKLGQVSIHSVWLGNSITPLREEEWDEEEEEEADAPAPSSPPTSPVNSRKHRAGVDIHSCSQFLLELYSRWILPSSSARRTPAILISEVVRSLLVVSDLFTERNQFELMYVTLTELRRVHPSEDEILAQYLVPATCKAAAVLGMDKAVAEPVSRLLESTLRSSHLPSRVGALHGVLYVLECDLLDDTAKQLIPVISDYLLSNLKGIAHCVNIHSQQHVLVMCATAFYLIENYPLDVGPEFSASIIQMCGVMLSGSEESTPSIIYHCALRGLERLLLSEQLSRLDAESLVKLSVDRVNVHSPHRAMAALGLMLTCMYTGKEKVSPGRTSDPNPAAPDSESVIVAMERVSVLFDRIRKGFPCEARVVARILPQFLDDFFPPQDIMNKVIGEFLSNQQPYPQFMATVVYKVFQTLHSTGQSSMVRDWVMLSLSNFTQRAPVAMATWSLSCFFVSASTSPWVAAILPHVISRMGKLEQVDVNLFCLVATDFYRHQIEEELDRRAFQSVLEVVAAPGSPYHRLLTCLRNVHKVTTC
Pf apPOL block = Pf-apPOL DNA polymerase inhibition; inhibition, % at 10 µM; 210,000 compounds, 0.25% hits; AID 1794808; Recombinant Pf-apPOL, molecular beacon fluorescence, 1.5 h
* hit, by the source's call. No stated cut-off is given here; in the data, active means inhibition above about 50%; inactive means the rest.

How did Cc1ccc(-c2c(C#N)c(SCC(=O)c3ccc(O)c(O)c3)nc3c2CCCC3)o1 do in these assays?
mHTT-CaM PPI inh: 69*; Pf apPOL block: -1

Results for CC(=O)Nc1ccc2cccc(O)c2n1 ?
mHTT-CaM PPI inh: 100*; Pf apPOL block: -4

How did CCC1CCCCN1C(=O)c1nn2c(c1Cl)NC(c1ccccc1)CC2C(F)(F)F (stereo unspecified) do in these assays?
mHTT-CaM PPI inh: 87*; Pf apPOL block: -6

What do the screens show for `COc1ccc(C(=O)Nc2nnc(N=Cc3ccc([N+](=O)[O-])s3)s2)cc1`?
mHTT-CaM PPI inh: 0; Pf apPOL block: -9

What do the screens show for `Cc1ccc(C(=O)N2CCc3nc4cc(-c5ccccc5)[nH]n4c(=O)c3C2)cc1F`?
mHTT-CaM PPI inh: 1; Pf apPOL block: 0

What do the screens show for `Cc1onc(-c2ccccc2Cl)c1C(=O)Nc1ccc(F)c([N+](=O)[O-])c1`?
mHTT-CaM PPI inh: 23; Pf apPOL block: -5

Results for CCCC1c2ccc(C)n2CCN1C(=O)Nc1ccc(F)c(Cl)c1 (stereo unspecified) ?
mHTT-CaM PPI inh: 90*; Pf apPOL block: 2

Results for CCOc1ccc(/C=C2\N=C(c3ccc([N+](=O)[O-])cc3)OC2=O)cc1 ?
mHTT-CaM PPI inh: 2; Pf apPOL block: 1

What do the screens show for `C[C@@]12CCC=C[C@H]1[C@H](c1ccc(/C=C/c3ccccc3)cc1F)N(Cc1ccccc1)C2=O`?
mHTT-CaM PPI inh: 17; Pf apPOL block: -1

How did O=C(Nc1ccc(F)cc1F)N1CCN(Cc2nc3cccnc3n2-c2ccccc2)CC1 do in these assays?
mHTT-CaM PPI inh: -9; Pf apPOL block: 1

What do the screens show for `O=C1NC(=O)/C(=C/c2ccccc2OCc2ccc([N+](=O)[O-])cc2)S1`?
mHTT-CaM PPI inh: 1; Pf apPOL block: -2

What do the screens show for `COc1cc(OC)c(OC)cc1C=C1Oc2cc(OC(C)=O)ccc2C1=O`?
mHTT-CaM PPI inh: -8; Pf apPOL block: -28

Results for COCCCNC(=O)c1cnn2c(C)c(Cc3ccc(Cl)cc3)c(C)nc12 ?
mHTT-CaM PPI inh: 90*; Pf apPOL block: -14

What do the screens show for `O=C1C(N2CCOCC2)=CC(=NS(=O)(=O)c2ccc(Cl)cc2)c2ccccc21`?
mHTT-CaM PPI inh: 64*; Pf apPOL block: -2

Results for CCOc1ccc(-c2[nH]nc3c2C(c2cn[nH]c2-c2ccc(F)cc2)C(C#N)=C(N)O3)cc1 (stereo unspecified) ?
mHTT-CaM PPI inh: 41; Pf apPOL block: -6

How did COc1ccc(N2CCN(CC(O)COc3ccc(C)c(C)c3)CC2)cc1 (stereo unspecified) do in these assays?
mHTT-CaM PPI inh: 36; Pf apPOL block: 0

What do the screens show for `C=CCn1c(SCC(=O)Nc2ccc(C)cc2)nnc1-c1ccccc1Br`?
mHTT-CaM PPI inh: 2; Pf apPOL block: -2

Results for CCc1ccc(C(=O)Nc2cc(-n3cnnn3)ccc2Cl)cc1 ?
mHTT-CaM PPI inh: 3; Pf apPOL block: -2

What do the screens show for `CCn1c(=O)c2c(ncn2CC(C)C)n(-c2cccc(C)c2)c1=O`?
mHTT-CaM PPI inh: 9; Pf apPOL block: -2

What do the screens show for `COc1ccc(/C=C2\SC(=O)N(Cc3ccc(F)cc3)C2=O)cc1O`?
mHTT-CaM PPI inh: 21; Pf apPOL block: -3

How did N#Cc1c(C(F)(F)F)cc(-c2cccs2)nc1SCC(=O)Nc1ccc([N+](=O)[O-])cc1 do in these assays?
mHTT-CaM PPI inh: 0; Pf apPOL block: 64*

How did CCOc1ccc2nc(C)cc(Nc3ccc(C)c(Cl)c3)c2c1 do in these assays?
mHTT-CaM PPI inh: 95*; Pf apPOL block: -12

Results for COc1cccc(OC)c1OCC(O)CN1CCN(c2ccccc2F)CC1 (stereo unspecified) ?
mHTT-CaM PPI inh: 5; Pf apPOL block: -4

How did CCC(=O)NC(=Nc1nc(C)c2cc(C)c(C)cc2n1)NC(=O)CC do in these assays?
mHTT-CaM PPI inh: 2; Pf apPOL block: 52*

Results for Cc1ccc(-c2nc3cc(NC(=O)c4ccco4)ccc3o2)c(C)c1 ?
mHTT-CaM PPI inh: 19; Pf apPOL block: -3

How did Cc1ccccc1-n1nc2c(c1NC(=O)c1ccc(N3C(=O)CCC3=O)cc1)CSC2 do in these assays?
mHTT-CaM PPI inh: 22; Pf apPOL block: -5

How did O=C(CN1C(=O)/C(=C/c2ccc(Cl)cc2)Sc2ccccc21)NCc1ccccn1 do in these assays?
mHTT-CaM PPI inh: 54*; Pf apPOL block: -2

How did CCC(=O)OCCC(=O)N1C=Cc2ccccc2C1C#N (stereo unspecified) do in these assays?
Pf apPOL block: -4

Results for CCN=C1SC(CC(=O)Nc2cccc(C(=O)O)c2)C(=O)N1CC (stereo unspecified) ?
mHTT-CaM PPI inh: -3; Pf apPOL block: 1

Results for COc1ccccc1CC(=O)NCCCN1CCOCC1 ?
mHTT-CaM PPI inh: -1; Pf apPOL block: -6

What do the screens show for `Nc1nc2ccccc2n1CCOc1ccc(Br)cc1`?
mHTT-CaM PPI inh: 73*; Pf apPOL block: -2

What do the screens show for `O=C(c1cccs1)N1CCN(Cc2nc(C3CC3)cs2)CC1`?
mHTT-CaM PPI inh: -6; Pf apPOL block: -6

Results for O=C(c1ccc(F)cc1F)N1CCC(n2nc(-c3ccsc3)ccc2=O)CC1 ?
mHTT-CaM PPI inh: 100*; Pf apPOL block: -5

Results for CCN(CC)c1cc(C)c2cc(NC(=O)/C=C/c3ccc4c(c3)OCO4)ccc2n1 ?
mHTT-CaM PPI inh: 20; Pf apPOL block: -8

What do the screens show for `COc1ccccc1N1CCN(CCOc2ccc(Cl)cc2)CC1`?
mHTT-CaM PPI inh: 7; Pf apPOL block: -2

What do the screens show for `COc1cc(/C=C2\NC(=O)NC2=O)ccc1OCc1ccccc1F`?
mHTT-CaM PPI inh: -2; Pf apPOL block: -2

What do the screens show for `Cc1ccsc1C(=O)N1CCc2[nH]cnc2C12CCCCC2`?
mHTT-CaM PPI inh: -4; Pf apPOL block: 2

How did O=S(=O)(N=C(NS(=O)(=O)c1ccc(Cl)cc1)c1ccccc1)c1ccccc1 do in these assays?
mHTT-CaM PPI inh: -1; Pf apPOL block: 2

How did O=C(Nc1cccc([N+](=O)[O-])c1)c1ccc2nc(-c3ccccn3)c(-c3ccccn3)nc2c1 do in these assays?
mHTT-CaM PPI inh: -3; Pf apPOL block: 1

What do the screens show for `Cc1ccc(C2=NN(C(=O)CN3CCOCC3)C(c3ccccc3Cl)C2)cc1C` (stereo unspecified)?
mHTT-CaM PPI inh: 25; Pf apPOL block: -4

How did CCc1onc(C)c1C1CCCN1C(=O)c1cc(-c2cccs2)on1 (stereo unspecified) do in these assays?
mHTT-CaM PPI inh: -4; Pf apPOL block: -5

Results for C=CCNC(=O)C1CCC(c2ccccc2)N(C(=O)c2ccccc2F)C1 (stereo unspecified) ?
mHTT-CaM PPI inh: 2; Pf apPOL block: 3

Results for O=C(Cn1cc2c(n1)CCCCCC2)NCc1cccc(Cl)c1 ?
mHTT-CaM PPI inh: -6; Pf apPOL block: -4

How did Cc1ccc2n1CCN(C(=O)NCCc1ccccc1)C2C(C)C (stereo unspecified) do in these assays?
mHTT-CaM PPI inh: 54*; Pf apPOL block: -3

Results for CCC(=O)N1N=C(CC)CC1(O)c1ccc(Br)cc1 (stereo unspecified) ?
mHTT-CaM PPI inh: 6; Pf apPOL block: -4

What do the screens show for `COc1ccccc1C1N(c2ccc(Cl)cc2)C(=O)C2CCCN21` (stereo unspecified)?
mHTT-CaM PPI inh: 50*; Pf apPOL block: -2

Results for O=C(Nc1ccccc1[N+](=O)[O-])c1ccc(Br)o1 ?
mHTT-CaM PPI inh: 7; Pf apPOL block: 4

Results for O=[N+]([O-])c1cc2c(cc1C1NN=C(c3ccccc3)S1)OCO2 (stereo unspecified) ?
mHTT-CaM PPI inh: 52*; Pf apPOL block: -9
